Assay results as given in PubChem BioAssay AID626 (Vanderbilt High Throughput Screening Facility, 2007).
Screen size: about 64,000 compounds; about 1,900 (3%) were called active. This excerpt belongs to a sample that is enriched for actives. Values without a mark were called inactive.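 Rule for the calls: active = fluorescence rise, raw or as B-score row- and column-corrected plate score, outside the 99.7% band of its plate's samples, either direction; inactive = the rest.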

test system: Muscarinic acetylcholine receptor M1; test: direct activation of M1 receptor calcium signal – CHO-M1 cells, Fluo-4 calcium, agonist mode, primary screen (AID 626); settings: Fluo-4 calcium fluorescence, at 10 µM, active compounds read high

Row | Structure (SMILES) | B-score
1 | COCCNC(=O)C(c1ccc(C)o1)N(Cc1ccccc1)C(=O)Cn1nnc2ccccc21 (stereo not given) | -0.295
2 | COc1ccccc1NC(=O)C1=C(C)NC2=C(C(=O)CCC2)C1c1ccc(C)o1 (stereo not given) | -0.692
3 | CCOc1cccc(-n2nnnc2-c2ccc(OC)cc2)c1 | -0.152
4 | COc1ccc(C)cc1NC(=O)c1[nH]c(C)c(C(C)=O)c1C | 1.04
5 | O=C(c1ccco1)N1CCN(CC(=O)N(C2CCCCC2)C2CCS(=O)(=O)C2)CC1 (stereo not given) | 1.21
6 | CCOC(=O)C1CCCN(C(=O)c2cncc(Br)c2)C1 (stereo not given) | -0.115
7 | CC(=O)c1c(C)c[nH]c1C | 0.323
8 | O=C(COc1ccccc1)NCc1ccc2c(c1)OCO2 | 0.038
9 | Cc1ccc(Cn2ccc(NC(=O)c3cc(C(C)C)on3)n2)cc1 | -1.01
10 | CC(C)OCCCNc1ncnc2c1[nH]c1ccc(F)cc12 | 16.6 (active)
11 | Fc1ccc2[nH]c3c(N4CCN(Cc5ccc6c(c5)OCO6)CC4)ncnc3c2c1 | 6.32
12 | CCOC(=O)C1=C(C)NC(C)=C(C(=O)OCC)C1c1ccccn1 | -0.0841
13 | CCCc1cc(=O)oc2c(C)c(O)c(CN3CCCCC3)cc12 | 0.177
14 | Cn1c(=O)c2c(nc(NCCc3ccccc3)n2Cc2ccccc2)n(C)c1=O | -0.39
15 | O=C(CCC(=O)OCC(F)(F)C(F)F)NCc1ccccc1 | -1.45
16 | O=C(CSc1nnc(-c2ccco2)n1-c1ccccc1)NCCc1ccccc1 | 0.164
17 | COc1ccccc1NC(=O)CSc1nnc(Cc2cccn2C)n1-c1ccc(F)cc1 | -0.202
18 | O=C(c1cc(-c2cccs2)on1)N1CCCCC1 | 1.09
19 | O=C(CSc1nc2ccccc2o1)N1CCN(c2ccc(Cl)cc2)CC1 | 20.1 (active)
20 | Cc1cc(Nc2ccccc2)n(CCC#N)n1 | -0.373
21 | CCOc1nc(-c2ccc(OC)cc2)ccc1-c1noc(-c2cc(OC)c(OC)c(OC)c2)n1 | 9.6 (active)
22 | COc1ccc(C(=O)N(Cc2ccc(N(C)C)cc2)C2CCS(=O)(=O)C2)cc1 (stereo not given) | 0.609
23 | COc1cccc(-c2nn(C)c3sc(C(=O)N4CCN(c5ccccc5)CC4)cc23)c1 | -0.654
24 | COc1ccc(CC(=O)Nc2nc3n(n2)C(c2ccccc2)CC(=O)N3)cc1OC (stereo not given) | 1.86
25 | COc1ccc(-c2cn3ccsc3n2)cc1 | 0.708

Row | Structure (SMILES) | B-score
26 | COc1ccccc1NC(=O)CSc1nnc(-c2ccoc2C)n1CCc1ccccc1 | 0.464
27 | CCOc1cc(C2C(C(=O)OC)=CN(C3CCCC3)C=C2C(=O)OC)cc(Br)c1O | -0.323
28 | CCOC(=O)[C@H]1CCC[C@@H](NS(=O)(=O)c2ccc(NC(C)=O)cc2)C1 | -0.507
29 | COc1ccc(-c2c3c(=O)n(C)c(=O)n(C)c3cn2-c2cccc(OC)c2)cc1 | 0.091
30 | CCSc1nc(C)nc2c1oc1ccccc12 | 0.362
31 | Cc1cc(=O)cc(C)[nH]1 | -0.0108
32 | CC12C(=O)N(n3cnnc3)C(=O)C1C1C=CC2C1 (stereo not given) | 0.0714
33 | O=C(Nc1ccc(-c2nnc(-c3ccccc3)o2)cc1)C1CCCO1 (stereo not given) | 0.124
34 | CC(=O)Nc1ccc(NC(=O)CN2CCCC(C)C2)c(Cl)c1 (stereo not given) | 6.88 (active)
35 | O=C(Nc1nnc(CCc2ccccc2)s1)C1CCCO1 (stereo not given) | -0.799
36 | Cc1nc(CNS(=O)(=O)c2cccnc2)cs1 | 0.163
37 | CCOP1(=O)C=C(C(C)(C)C)OC1c1ccc(F)cc1 (stereo not given) | -0.203
38 | CCOc1cc(N2CCOCC2)c(OCC)cc1NC(=O)COc1cccc2cccnc12 | 4.8 (active)
39 | Oc1c(C(c2ccco2)N2CCC3(CC2)OCCO3)sc2ncnn12 (stereo not given) | -0.563
40 | CCOC(=O)C1CCN(C(=O)Nc2ccc(Cl)cc2)CC1 | 0.00389
41 | CCOc1cc(NC(=O)c2ccco2)c(OCC)cc1NC(=O)COc1ccccc1 | 0.0561
42 | Cc1ccc(NC2=NC(c3ccccc3)n3c(nc(C)cc3=O)N2)cc1 (stereo not given) | -0.0683
43 | CCCCCNC(=O)Cc1ccc(OC)cc1 | 1.29
44 | CC(C)C[C@H](NC(=O)Nc1cccc(C(F)(F)F)c1)C(=O)O | 0.0481
45 | Cc1cccn2c(=O)c3cc(C#N)c(=NC(=O)c4cccnc4)n(CC4CCCO4)c3nc12 (stereo not given) | 37.8 (active)
46 | CCN(CC)c1ccc2cc(C(=O)O)c(=O)oc2c1 | 17.2 (active)
47 | COc1ccc(N(C(=O)c2cccnc2)S(=O)(=O)c2ccc3c(c2)n(C)c(=O)n3C)cc1 | 3.89 (active)
48 | CCOC(=O)c1ccccc1NC(=O)CC1Nc2ccccc2NC1=O (stereo not given) | 14.3 (active)
49 | c1ccc(CSc2nnc(-c3ccco3)n2Cc2ccccc2)cc1 | 1.61
50 | C(=N\n1cnnc1)/c1cccnc1 | 7.81 (active)
